From PubChem BioAssay (NCATS)
Inconclusive results are not listed. Entries that show only a call come without a potency. Activity calls are given as the source filed them. Unless noted, calls come from the whole dose curve; as a rule, active = well fitted curve in the direction sought with a large enough effect; inconclusive = small, poorly fitted or top-dose-only effect, or another doubt; inactive = no such curve, though single readings can be large; an effect the other way counts as inactive or inconclusive.

Columns and labels:
[1] = Cytometric Cell-Based qHTS for Inhibitors of the mTORC1 Signaling Pathway in MEF (Tsc2-/-, p53-/-) Cells (AID 2660);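 note: Tsc2 and p53 null MEFs carrying empty vector with compound for 24 h; percent of cells above a phospho-rpS6 to PI ratio cutoff in each well; series mostly up to about 38 µM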
Method in brief: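 Immunofluorescence qHTS of rpS6 Ser235/236 phosphorylation: MEFs (Tsc2-/-, p53-/-) treated 24 h, 37 C, in DMEM + 10% FBS. Alexa-488 signal normalized to PI count, referenced to rapamycin (7.5 nM) and DMSO; PI cell number recorded for viability.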

[2] = High Content Imaging Cell-Based qHTS for Inhibitors of the mTORC1 Signaling Pathway in MEF (Tsc2-/-, p53-/-) Cells (AID 2666);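 note: percent of cells scored positive for phospho-rpS6 Ser235/236 immunostaining by imaging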
Method in brief: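 Inhibition of rpS6 phosphorylation is measured by immunofluorescence imaging in empty-vector Tsc2-/-, p53-/- mouse embryonic fibroblasts after 24 hrs compound exposure at 37 degree Celsius. Results are reported as % positive cells per well.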

[3] = High Content Imaging Cell-Based qHTS for Inhibitors of the mTORC1 Signaling Pathway in MEF Cells (AID 2667);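 note: Tsc2-/- p53-/- MEFs stably re-expressing wild-type Tsc2 exposed 24 h; series mostly up to about 38 µM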
Method in brief: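 Fixed-cell imaging of phospho-S6 (Ser235/236, Alexa-488) after 24 hrs of compound treatment at 37 degree Celsius. Signal was normalized to Hoechst, and thresholds from the highest and lowest wells split cells into % active versus % non-active.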

[4] = Validation screen for small molecules that induce DNA re-replication in MCF 10A normal breast cells (AID 463097); note: nearly all actives have a fitted effect of over 60% in size; note: potency is the fitted concentration of half-maximal effect
Method in brief: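 250 MCF 10A cells/well; compound pin-transferred; 48 hr, 37 C, 5% CO2; Hoechst 40 min; imaged 405/500-530 nm. Hits = more high-intensity nuclei.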

[5] = target: Ubiquitin carboxyl-terminal hydrolase 2 (Homo sapiens) (UniProt O75604); experiment: qHTS Validation Assay for Inhibitors of Ubiquitin-specific Protease USP2a Using CHOP2 as the Reporter (AID 463106)
Ubiquitin carboxyl-terminal hydrolase 2 (Homo sapiens), sequence (O75604 whole entry, looked up): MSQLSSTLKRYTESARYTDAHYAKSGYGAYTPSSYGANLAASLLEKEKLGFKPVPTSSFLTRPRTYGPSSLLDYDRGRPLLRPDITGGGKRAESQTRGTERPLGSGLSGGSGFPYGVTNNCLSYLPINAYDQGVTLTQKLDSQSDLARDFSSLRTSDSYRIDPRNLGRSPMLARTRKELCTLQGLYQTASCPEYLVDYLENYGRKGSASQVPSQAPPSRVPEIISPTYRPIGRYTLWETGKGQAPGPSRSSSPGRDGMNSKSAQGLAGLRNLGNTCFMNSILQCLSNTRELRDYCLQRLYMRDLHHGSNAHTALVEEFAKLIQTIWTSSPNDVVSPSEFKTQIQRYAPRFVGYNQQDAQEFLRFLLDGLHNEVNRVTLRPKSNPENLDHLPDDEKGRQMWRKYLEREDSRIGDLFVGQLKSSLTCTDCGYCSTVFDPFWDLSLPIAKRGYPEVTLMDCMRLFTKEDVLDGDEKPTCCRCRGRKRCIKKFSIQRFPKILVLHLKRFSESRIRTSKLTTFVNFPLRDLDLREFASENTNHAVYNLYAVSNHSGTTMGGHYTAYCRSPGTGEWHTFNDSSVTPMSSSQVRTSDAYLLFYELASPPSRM
Method in brief: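 Inhibition is expressed relative to NEM as the full-inhibition control, with concentration-response curves classed by fit quality, magnitude and activity. Enzyme (USP2 core, 10nM) meets 25nM Ub-CHOP2 after compound preincubation; readings are taken at 60min.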

[6] = target: DNA polymerase III PolC-type (Bacillus subtilis (strain 168)) (UniProt P13267); experiment: qHTS Validation Assay for the Inhibitors of DNA Replication in Gram-Positive Bacteria (AID 485295);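 note: reconstituted holoenzyme with PolC plus beta clamp SSB and primase; PicoGreen fluorescence of double-stranded DNA made on primed circular M13 template; series mostly up to about 57 µM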
DNA polymerase III PolC-type (Bacillus subtilis (strain 168)), sequence (P13267 whole entry, looked up): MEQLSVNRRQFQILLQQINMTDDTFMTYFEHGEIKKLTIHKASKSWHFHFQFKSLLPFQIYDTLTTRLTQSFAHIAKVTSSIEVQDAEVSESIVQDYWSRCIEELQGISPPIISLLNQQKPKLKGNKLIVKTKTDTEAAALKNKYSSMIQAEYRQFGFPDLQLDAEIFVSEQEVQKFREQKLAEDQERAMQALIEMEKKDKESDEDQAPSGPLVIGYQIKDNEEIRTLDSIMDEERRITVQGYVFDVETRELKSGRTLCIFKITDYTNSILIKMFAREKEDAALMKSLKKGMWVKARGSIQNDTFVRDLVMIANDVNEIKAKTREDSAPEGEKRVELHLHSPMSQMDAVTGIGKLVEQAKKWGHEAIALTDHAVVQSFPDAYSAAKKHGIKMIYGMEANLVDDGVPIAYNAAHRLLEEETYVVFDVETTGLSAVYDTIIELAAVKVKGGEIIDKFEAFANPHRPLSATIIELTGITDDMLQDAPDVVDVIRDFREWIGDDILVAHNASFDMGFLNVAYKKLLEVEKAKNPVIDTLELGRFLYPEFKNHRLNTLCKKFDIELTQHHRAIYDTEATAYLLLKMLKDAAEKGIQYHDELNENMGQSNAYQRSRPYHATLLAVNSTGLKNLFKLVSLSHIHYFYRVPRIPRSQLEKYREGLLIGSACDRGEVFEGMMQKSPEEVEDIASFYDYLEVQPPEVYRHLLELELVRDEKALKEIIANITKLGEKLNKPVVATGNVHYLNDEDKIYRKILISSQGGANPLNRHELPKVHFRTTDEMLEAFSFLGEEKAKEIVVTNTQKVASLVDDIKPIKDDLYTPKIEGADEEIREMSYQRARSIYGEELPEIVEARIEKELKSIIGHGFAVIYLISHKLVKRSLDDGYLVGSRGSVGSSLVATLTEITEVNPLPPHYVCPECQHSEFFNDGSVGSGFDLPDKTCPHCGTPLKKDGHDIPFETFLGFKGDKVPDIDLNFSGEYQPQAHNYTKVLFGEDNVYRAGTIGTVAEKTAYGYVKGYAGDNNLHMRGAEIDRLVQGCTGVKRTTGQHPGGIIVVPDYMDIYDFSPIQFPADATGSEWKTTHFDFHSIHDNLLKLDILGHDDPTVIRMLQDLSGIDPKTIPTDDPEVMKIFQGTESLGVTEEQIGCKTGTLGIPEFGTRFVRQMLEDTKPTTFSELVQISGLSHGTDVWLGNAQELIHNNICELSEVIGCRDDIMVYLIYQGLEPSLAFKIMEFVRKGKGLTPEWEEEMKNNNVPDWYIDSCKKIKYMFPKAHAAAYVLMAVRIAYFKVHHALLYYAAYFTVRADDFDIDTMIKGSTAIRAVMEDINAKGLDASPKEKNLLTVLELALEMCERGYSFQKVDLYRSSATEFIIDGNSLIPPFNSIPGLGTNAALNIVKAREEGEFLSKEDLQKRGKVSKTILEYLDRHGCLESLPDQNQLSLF
Method in brief: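 PicoGreen fluorescence (ex 480–485/em 535–540 nm) reports dsDNA synthesized on ssM13Gori template with dNTPs/NTPs. Enzyme: holoenzyme rebuilt from purified PolC, beta subunit, SSB and primase. Compound preincubated before substrate addition; RT throughout.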

[7] = target: Tumor susceptibility gene 101 protein (Homo sapiens) (UniProt Q99816); experiment: qHTS Validation Assay for Iinhibitors of HIV-1 Budding by Blocking the Interaction of PTAP/TSG101 (AID 485342; calls by dose curve)
Tumor susceptibility gene 101 protein (Homo sapiens), sequence (Q99816 whole entry, looked up, the tested form may be a part): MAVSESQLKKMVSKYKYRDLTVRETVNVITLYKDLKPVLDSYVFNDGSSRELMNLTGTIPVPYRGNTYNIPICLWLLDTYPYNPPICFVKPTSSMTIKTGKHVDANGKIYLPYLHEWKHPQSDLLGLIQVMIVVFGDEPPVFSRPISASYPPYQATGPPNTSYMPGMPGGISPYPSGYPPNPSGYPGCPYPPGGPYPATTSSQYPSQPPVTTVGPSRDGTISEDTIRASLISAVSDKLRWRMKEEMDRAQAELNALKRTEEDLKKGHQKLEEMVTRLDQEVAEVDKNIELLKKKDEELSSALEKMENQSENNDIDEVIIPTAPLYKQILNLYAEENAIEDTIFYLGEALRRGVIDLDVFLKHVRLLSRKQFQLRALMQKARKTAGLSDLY
Method in brief: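 FP read-out: FITC-PTAP peptide, 50 nM final, binding Tsg101 binding domain, 10 uM final; 20 min r.t.; 10 mM HEPES pH 7.5, 0.15 M NaCl, 0.01% Tween 20, 3 mM EDTA, 0.1 mM TCEP.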

[8] = qHTS Validation Assay to Find Inhibitors of Chronic Active B-Cell Receptor Signaling (AID 485345; active = well fitted curve in the direction sought with a large enough effect in the main read-out, with a control signal flat, not every such curve was filed as active)
Method in brief: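 TMD8 ABC-DLBCL cells with dox-inducible green luciferase–IκBα fusion and red native luciferase; compounds 46 uM–3 nM, 4 h at 37C with doxycycline in 0.5% FBS IMDM. Green/red ratio normalized to basal and 10 uM MG-132.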

[9] = Cytometry Cell-Based qHTS for Inhibitors of the mTORC1 Signaling Pathway in MEF cells (AID 2668);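 note: Tsc2-/- p53-/- mouse embryonic fibroblasts stably re-expressing wild-type Tsc2; percent cells positive for phospho-rpS6 Ser235/236 relative to propidium iodide stain; series mostly up to about 38 µM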
Method in brief: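 Read-out: phospho-rpS6 Ser235/236 immunofluorescence normalized to propidium iodide intensity, scored as % active cells against a rapamycin (7.5 nM) threshold. Cells: Tsc2-/-, p53-/- MEFs stably expressing WT Tsc2, compound-treated 24 hrs at 37 degree Celsius.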

For `NC(N)=N[C@@H](CCC(=O)O)C(=O)O`, which outcome [1] is on record?
Its outcome is “inactive”.

And the Potency [2]?
The Potency was “inactive”.

And the Potency [3]?
Its Potency is “inactive”.

What about the Potency [4] of the same compound?
Its Potency is “inactive”.

What about the Potency [5] of the same compound?
Its Potency is “inactive”.

And the Potency [6]?
The Potency was “inactive”.

And the outcome [7]?
The outcome was “inactive”.

What about the outcome [8] of the same compound?
The outcome was “inactive”.

Which results are given for `O=C(OCCN1CCOCC1)C1(c2ccccc2)CCCCC1`?
outcome [1]: inactive; Potency [2]: inactive; Potency [3]: inactive; Potency [4]: inactive; Potency [5]: inactive; Potency [6]: inactive; outcome [7]: inactive; outcome [8]: inactive

With `CCCCCCN(CCCCCC)C(=O)Cc1c(-c2ccc(F)cc2)[nH]c2ccccc12` as the compound, how does the outcome [1] read?
Its outcome is “inactive”.

What about the Potency [2] of the same compound?
The Potency was “inactive”.

And the Potency [3]?
The Potency was “inactive”.

And the Potency [4]?
Its Potency is “inactive”.

What about the Potency [5] of the same compound?
Its Potency is “inactive”.

What about the Potency [6] of the same compound?
Its Potency is “inactive”.

And the outcome [7]?
The outcome was “inactive”.

And the outcome [8]?
Its outcome is “inactive”.

Which outcome [1] does the source give for `CC[N+](CC)(CC)CC(=O)Nc1c(C)cccc1C` here?
Its outcome is “inactive”.

And the Potency [2]?
Its Potency is “inactive”.

And the Potency [3]?
Its Potency is “inactive”.

And the Potency [4]?
Its Potency is “inactive”.

What about the Potency [5] of the same compound?
The Potency was “inactive”.

And the Potency [6]?
The Potency was “inactive”.

And the outcome [7]?
The outcome was “inactive”.

And the outcome [8]?
The outcome was “inactive”.

With `Nc1ncnc2c1ncn2C1CCCO1` (stereo unspecified) as the compound, how does the outcome [1] read?
Its outcome is “inactive”.

What about the Potency [2] of the same compound?
Its Potency is “inactive”.

What about the Potency [3] of the same compound?
Its Potency is “inactive”.

What about the Potency [4] of the same compound?
Its Potency is “inactive”.

And the Potency [5]?
Its Potency is “inactive”.

What about the Potency [6] of the same compound?
The Potency was “inactive”.

What about the outcome [7] of the same compound?
Its outcome is “inactive”.

Which outcome [1] does the source give for `O=c1cc(-c2ccccc2F)[nH]c2cc3c(cc12)OCO3` here?
The outcome was “inactive”.

What about the Potency [2] of the same compound?
Its Potency is “inactive”.

What about the Potency [3] of the same compound?
Its Potency is “inactive”.

And the Potency [5]?
The Potency was “inactive”.

And the Potency [6]?
Its Potency is “inactive”.

What about the outcome [7] of the same compound?
Its outcome is “inactive”.

For `CCCc1c(-c2ccc(O)cc2)nn(-c2ccc(O)cc2)c1-c1ccc(O)cc1`, which outcome [1] is on record?
The outcome was “inactive”.

What about the Potency [2] of the same compound?
Its Potency is “inactive”.

What about the Potency [3] of the same compound?
Its Potency is “inactive”.

And the Potency [9]?
Its Potency is “inactive”.

And the Potency [6]?
Its Potency is “inactive”.

And the outcome [7]?
Its outcome is “inactive”.

For `CC1=C(/C=C/C(C)=C/C=C/C(C)=C\C(=O)O)C(C)(C)CCC1`, which outcome [1] is on record?
The outcome was “inactive”.

What about the Potency [2] of the same compound?
The Potency was “inactive”.

And the Potency [3]?
The Potency was “inactive”.

And the Potency [5]?
Its Potency is “inactive”.

What about the Potency [6] of the same compound?
Its Potency is “inactive”.

What about the outcome [7] of the same compound?
The outcome was “inactive”.

For `CNCCNS(=O)(=O)c1cccc2cnccc12`, which outcome [1] is on record?
Its outcome is “inactive”.

And the Potency [2]?
The Potency was “inactive”.

And the Potency [3]?
The Potency was “inactive”.

And the Potency [4]?
Its Potency is “inactive”.

And the Potency [5]?
Its Potency is “inactive”.

What about the Potency [6] of the same compound?
Its Potency is “inactive”.

And the outcome [7]?
Its outcome is “inactive”.

Which results are given for `NC[C@@H]1O[C@H](c2ccccc2)Cc2c1ccc(O)c2O`?
outcome [1]: inactive; Potency [2]: inactive; Potency [3]: inactive; Potency [9]: inactive; Potency [5]: inactive; outcome [7]: inactive; outcome [8]: inactive

For `CC(=O)O[C@H]1Cc2ccccc2N(C(N)=O)c2ccccc21`, which outcome [1] is on record?
The outcome was “inactive”.

What about the Potency [2] of the same compound?
Its Potency is “inactive”.

What about the Potency [3] of the same compound?
Its Potency is “inactive”.

What about the Potency [9] of the same compound?
Its Potency is “inactive”.

And the Potency [5]?
The Potency was “inactive”.

And the outcome [7]?
Its outcome is “inactive”.

What about the outcome [8] of the same compound?
The outcome was “inactive”.

With `O=C(O)/C=C/c1ccc(O)c(O)c1` as the compound, how does the outcome [1] read?
Its outcome is “inactive”.

And the Potency [2]?
The Potency was “inactive”.

What about the Potency [3] of the same compound?
Its Potency is “inactive”.

What about the Potency [4] of the same compound?
The Potency was “inactive”.

What about the Potency [5] of the same compound?
The Potency was “inactive”.

What about the Potency [6] of the same compound?
The Potency was “inactive”.

What about the outcome [7] of the same compound?
The outcome was “inactive”.

And the outcome [8]?
Its outcome is “inactive”.

With `O=c1cc(-c2ccccc2)[nH]c2nc(Cl)ccc12` as the compound, how does the outcome [1] read?
Its outcome is “inactive”.

And the Potency [2]?
The Potency was “inactive”.

And the Potency [3]?
The Potency was “inactive”.

And the Potency [4]?
The Potency was 6.31 µM (active).

And the Potency [5]?
The Potency was “inactive”.

And the Potency [6]?
Its Potency is “inactive”.

And the outcome [7]?
The outcome was “inactive”.

And the outcome [8]?
The outcome was “inactive”.

Which outcome [1] does the source give for `CCCCCCCCCCC(C)(C)C(=O)Nc1c(OC)cc(OC)cc1OC` here?
Its outcome is “inactive”.

And the Potency [2]?
Its Potency is “inactive”.

And the Potency [3]?
The Potency was “inactive”.

And the Potency [9]?
Its Potency is “inactive”.

What about the Potency [5] of the same compound?
The Potency was “inactive”.

And the outcome [7]?
Its outcome is “inactive”.

And the outcome [8]?
The outcome was “inactive”.
